Pf growth 96h: Primary qHTS for delayed death inhibitors of the malarial parasite plastid, 96 hour incubation; P. falciparum luciferase reporter growth, 96 h; Potency, µM (titrated, usually from 28.7 µM), hits mostly inhibitors; actives 6.9% (n = 320,000); AID 504834, 2011
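Parasite growth measured via integrated firefly luciferase reporter in P. falciparum. Infected erythrocytes at 2% hematocrit, 0.05% parasitemia final were treated 96 hours at 37 C under 5% CO2, and luminescence was read.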
HCV inh: qHTS Assay for Inhibitors of Hepatitis C Virus (HCV). actives 3.4% (n = 340,000). Huh7.5.1 HCVcc-Cre infection, luciferase reporter, 44 h. Potency, µM (top dose mostly 41.8 µM), hits mostly inhibitors
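Cells (1,000/well) were plated 4 h before compound, then infected with HCVcc-Cre virus (~0.5 moi). After 44 h further culture, infection was read as luciferase luminescence following a 15 min substrate incubation at room temperature.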
HCMV antiviral: qHTS Assay for inhibitors of the human cytomegalovirus (HCMV); HFF cells, HCMV-luciferase reporter, 72 h; hits give low values; activity change, negative = inhibition, % at 57.5 µM; actives 4.5% (n = 410,000); AID 1259415, 2018; in the data active = activity change below about -60%; inconclusive = no clear call, values can overlap the other calls; inactive = above about -39%
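After 16 h attachment at 37C, HFF cells received test compound and HCMV-luciferase (1 PFU/cell); reporter luminescence read 72 h later, data normalized against buffer-only and known inhibitor Salinomycin.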
Pf growth 48h: Primary qHTS for delayed death inhibitors of the malarial parasite plastid, 48 hour incubation; Potency, µM (highest dose often 28.7 µM), most hits filed as inhibitors; actives 5.9% (n = 310,000); P. falciparum luciferase growth in erythrocytes, 48 h; AID 504832, 2011
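Luciferase-expressing parasites in RBCs, 2% Hct / 0.1% parasitemia final; RPMI 1640 + 0.5% Albumax; 37 C, 5% CO2, one generation; luminescence read-out, lower signal = inhibition.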
Of the large screens only hits and unclear results are named; the others gave an inactive call. Sampled rows, rich in hits. Any-hit rate of the full collection: about 13%. Unless noted, calls come from the whole dose curve; as a rule, active = well fitted inhibition curve with a large enough effect; inconclusive = small, poorly fitted or top-dose-only effect, or another doubt; inactive = no such curve, though single readings can be large or run the other way.

COc1cccc(Nc2ccc(C(=O)O)cc2[N+](=O)[O-])c1	none
O=C(Nc1ccc(F)cc1)Nc1nnc(-c2ccncc2)s1	Pf growth 96h inconclusive, HCV inh 25µM, HCMV antiviral -95, Pf growth 48h inconclusive
COC(=O)c1ccccc1NC(=O)C1CCN(C(=O)Cc2ccccc2)CC1	HCV inh inconclusive, Pf growth 48h inconclusive
CCOC(=O)c1ccc(CN2C(=O)C(n3cccc3)c3ccccc32)o1 (centres undefined)	none (no result: Pf growth 96h, HCV inh, Pf growth 48h)
CC1(C)Cc2c(c(-c3ccco3)nc3sc4c(NCC5CCCO5)ncnc4c23)CO1 (centres undefined)	Pf growth 96h inconclusive
CC(=O)N1CCN2C(=O)C1CCCC(=O)c1cc(C(C)C)ccc12 (centres undefined)	HCMV antiviral -67.4
Cc1cc(C)cc(-n2c(C)cc(/C=N/NC(=O)CN(c3c(C)cccc3C)S(C)(=O)=O)c2C)c1	Pf growth 48h inconclusive (no result: Pf growth 96h)
CCOC(=O)c1cc(-c2ccccc2)n(-c2cccc(C(=O)Nc3cccc(F)c3)c2)c1C	HCMV antiviral active (no result: Pf growth 96h, HCV inh, Pf growth 48h)
CCC1(c2ccccc2)NC(=O)N(CC(=O)Nc2cc(S(=O)(=O)N3CCCCC3)ccc2OC(C)C)C1=O (centres undefined)	Pf growth 96h inconclusive, HCV inh 10µM, Pf growth 48h 10µM
CCC(=O)Nc1ccc(C)cc1-c1nc2ccccc2n(C(C)C(=O)Nc2ccccc2CC)c1=O (centres undefined)	none (no result: Pf growth 96h, HCV inh, Pf growth 48h)
O=C(Nc1ccc(F)cc1F)c1cc2ccc3cccnc3c2[nH]1	none (no result: Pf growth 96h, HCV inh, Pf growth 48h)
c1ccc(CNc2nc(N3CCN(Cc4ccccc4)CC3)nc3ccccc23)cc1	Pf growth 96h inconclusive, HCV inh inconclusive, Pf growth 48h 5.2µM
Cc1c(CCC(=O)O)c(=O)oc2cc3occ(C(C)(C)C)c3cc12	Pf growth 96h 1µM
c1ccc(Cn2nnnc2C(c2cccs2)N2CCSCC2)cc1 (centres undefined)	Pf growth 96h inconclusive, Pf growth 48h inconclusive
CCCC(=O)Nc1ncnc2c1ncn2C1OC2COP(=O)(O)OC2C1OC(=O)CCC (centres undefined)	none (no result: HCV inh, HCMV antiviral)
O=C(Nc1ccc(S(=O)(=O)NCc2ccco2)cc1)c1cccc(F)c1	none
Cc1ccc(NC(=O)c2cccc(N3C(=O)C4C5CCC(C5)C4C3=O)c2)c(C)c1 (centres undefined)	Pf growth 48h 10µM
c1ccc(-c2ccccc2OCCCN2CCCCCC2)cc1	HCV inh inconclusive, HCMV antiviral -72, Pf growth 48h inconclusive
CC(=O)N1CCN(c2ccc(Oc3ccc([N+](=O)[O-])c(C(F)(F)F)c3)cc2)CC1	Pf growth 96h inconclusive, HCV inh 11.2µM, Pf growth 48h inconclusive (no result: HCMV antiviral)
CC(C)NC(=S)N/N=C/c1ccc2c(c1)OCCO2	HCMV antiviral -67
O=S(=O)(c1ccc(-c2ccon2)s1)N1CCN(c2ccncc2)CC1	Pf growth 48h 1.3µM (no result: HCMV antiviral)
COc1ccc(N(CC(=O)NC2CCCC2)S(=O)(=O)c2ccc(NC(C)=O)cc2)cc1	HCV inh inconclusive, Pf growth 48h inconclusive
Cc1ccccc1-c1noc(-c2ccc(N3CCOCC3)c([N+](=O)[O-])c2)n1	none (no result: Pf growth 96h, HCV inh, Pf growth 48h)
C[C@@H]1CN([C@@H](C)CO)C(=O)CCCn2cc(nn2)CO[C@H]1CN(C)C(=O)Nc1ccc(-c2cccs2)cc1	none (no result: Pf growth 96h, HCV inh, Pf growth 48h)
CCOC(=O)c1cnc2ccccc2c1NCCc1ccc(OC)c(OC)c1	Pf growth 96h 1.7µM, HCV inh inconclusive, Pf growth 48h 12µM
COc1ccccc1OCc1ccc(C(=O)Nc2ccc(C)c(C)c2)o1	none (no result: Pf growth 96h, HCV inh, Pf growth 48h)
COc1cccc(CNC(=O)C23CN(Cc4ccccc4)CC2C(c2ccc([N+](=O)[O-])cc2)=NO3)c1 (centres undefined)	Pf growth 96h 15µM, HCV inh inconclusive, Pf growth 48h inconclusive
COc1cc(NC(=O)COc2cc(O)c3c(c2)OC(C)(C)CC3=O)cc(OC)c1	Pf growth 96h inconclusive, HCV inh 2.8µM
Cc1ccc(C2CC(=O)Nc3c2c(C)nn3-c2nc(C)cc(C)n2)c(C)c1 (centres undefined)	none (no result: Pf growth 96h, HCV inh, Pf growth 48h)
c1ccc(Oc2nc(-c3cccnc3)nc3ccccc23)cc1	Pf growth 96h inconclusive, HCV inh inconclusive, Pf growth 48h 10.4µM
CCOc1ccccc1NC(=O)C1CCN(C(=O)Cc2ccccc2)CC1	Pf growth 96h inconclusive, HCV inh 2.2µM, Pf growth 48h inconclusive
COc1ccc(-c2noc(CNC(=O)c3ccccc3Br)n2)cc1	HCMV antiviral -63 (no result: Pf growth 96h, HCV inh, Pf growth 48h)
NS(=O)(=O)c1ccc(NC(=O)C2Cc3ccccc3N2C(=O)c2ccccc2)cc1 (centres undefined)	none (no result: Pf growth 96h, HCV inh, Pf growth 48h)
CCOC(=O)CCc1nc2ccccc2[nH]c1=O	none
COc1ccc2[nH]c3c(c2c1)CCN1C(=O)C(CC(=O)NCc2ccc(OC)c(OC)c2)C[C@H](C(=O)N2CCCCC2)[C@@]31CCc1ccccc1 (some centres undefined)	HCV inh 10µM, HCMV antiviral inconclusive (no result: Pf growth 96h, Pf growth 48h)
CN1C(=O)N(C)C(=O)C2(Cc3cc(NC(=O)c4ccc(F)cc4)ccc3N3CCCC32)C1=O (centres undefined)	Pf growth 96h 15µM, HCV inh inconclusive, Pf growth 48h inconclusive
CCCCn1c(=O)[nH]c(=O)c2c1nc(-c1ccc(C)c([N+](=O)[O-])c1)n2CC	Pf growth 96h inconclusive, HCV inh inconclusive, Pf growth 48h inconclusive
O=C(N/N=C/c1c(O)ccc2ccccc12)c1ccc[n+](CCO)c1	Pf growth 96h 5.22µM, Pf growth 48h 9.28µM
CCc1cc2c3c([nH]c2cc1S(=O)(=O)N1CCC2(CC1)OCCO2)CCCC3=O	Pf growth 96h inconclusive, HCV inh inconclusive, Pf growth 48h inconclusive
CCOC(=O)N1CCN(C(=O)c2ccc3c(c2)NC(=O)/C(=C\c2ccc(OC)c(OC)c2)S3)CC1	Pf growth 96h 13µM, HCMV antiviral inconclusive, Pf growth 48h inconclusive
CC1CCN(C(c2cccs2)c2nnnn2Cc2ccccc2)CC1 (centres undefined)	Pf growth 96h 2.62µM, HCMV antiviral inconclusive (no result: Pf growth 48h)
CC(=O)O[C@H]1CC[C@@]2(C)C(CCC3C2CC[C@]2(C)OC(=O)CCC32)C1 (some centres undefined)	Pf growth 96h inconclusive
Cc1cccc(N2CCN(S(=O)(=O)c3ccc4c(c3)CC(C)N4C(=O)C3CC3)CC2)c1C (centres undefined)	Pf growth 96h inconclusive, HCV inh inconclusive, HCMV antiviral -61.3, Pf growth 48h inconclusive
COc1ccc(CNS(=O)(=O)c2cc(Br)ccc2Br)c(OC)c1	none (no result: Pf growth 96h, HCV inh, Pf growth 48h)
COc1ccccc1C(=O)OCC(=O)Nc1cc(S(=O)(=O)N2CCOCC2)ccc1N1CCCC1	none
COc1ccc(-c2cc(C(F)F)nn2-c2ccc(S(N)(=O)=O)cc2)cc1F	none (no result: HCV inh, HCMV antiviral)
CSCCC(NC(=O)c1ccccc1)C(=O)N1CC=C(c2ccccc2)CC1 (centres undefined)	Pf growth 96h inconclusive, HCV inh inconclusive, Pf growth 48h 9.3µM
CCOC(=O)c1ccc(NC2=CC(c3ccc(O)c(OCC)c3)N(c3ccc(C(=O)OCC)cc3)C2=O)cc1 (centres undefined)	none (no result: Pf growth 96h, HCV inh, Pf growth 48h)
Cc1ccc(/C=N/NC(=O)c2cc3c(ccc4ccccc43)o2)o1	none
COc1ccc(-c2nnc(SCC(=O)NCc3ccccc3)nc2-c2ccc(OC)c(OC)c2)cc1OC	HCMV antiviral -78.2 (no result: Pf growth 96h, HCV inh, Pf growth 48h)
Cc1ccc(C(=O)O/N=C2\CCSc3ccc(C)cc32)cc1	none
COc1ccc2c(c1)c(C(=O)N/N=C/c1ccc(OC)c(OC)c1)c(C)n2C	Pf growth 96h 14.7µM
Nc1cc(=O)n(Cc2ccccc2)c(=O)n1-c1ccc(Cl)cc1	Pf growth 96h inconclusive, Pf growth 48h 10.4µM
COc1cccc(CC(=O)Nc2ccc(F)c(S(=O)(=O)N3CCOCC3)c2)c1	HCV inh inconclusive (no result: Pf growth 96h, Pf growth 48h)
CCC(=O)Nc1ccc(CC)cc1-c1nc2ccccc2n(CC(=O)Nc2cccc(OC)c2)c1=O	none (no result: Pf growth 96h, HCV inh, Pf growth 48h)
